Assay results published in PubChem BioAssay (NCATS).
Unmarked numbers belong to inactive results. Results filed as inconclusive are left out. Active and inactive are the calls of the source. Unless noted, the call rests on the fitted dose curve; in most records, active means well fitted curve in either direction with a large enough effect (not every such curve was filed as active); inconclusive means small, poorly fitted or top-dose-only effect, or another doubt; inactive means flat fitted curve, though single readings scatter.

Test system: not listed separately
Assay: NFAT Signaling Pathway (AID 444);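 further: carbachol stimulus at about its EC50 of 1 µM final; on the % scale 0 is the no-effect control and ±100 the full control effect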
Conditions: Jurkat NFAT-bla M1, carbachol, beta-lactamase ratio, 5 h; at 7.69 µM (top of the series) unless noted
Outline: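 Read-out: CCF4 FRET ratio (460 nm/530 nm) after 1 h RT dye loading, used for %activity and AC50 from titration series. Cells: Jurkat NFAT-β-lactamase/M1 line, treated with compound plus 1 uM carbachol for 5 h, 37 °C.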

SMILES | activity change, negative = inhibition
FC(F)(F)c1ccccc1-c1nccc(NCc2cccs2)n1 | -3.1%
COCCn1c(=O)c(-c2cccc(C#N)c2)nc2cnc(Oc3ccccc3)nc21 | 2.72%
FC(F)(F)c1ccccc1-c1nc(NCc2cccs2)c2ccccc2n1 | -18.2%
COCCn1c(=O)cnc2cnc(Nc3cccc(OC)c3)nc21 | -0.925%
COc1ccc(-c2nc3cnc(Oc4ccccc4)nc3n(CCC#N)c2=O)cc1 | -15.1%
COc1cccc(Nc2ncc3nc(CCc4ccccc4)c(=O)n(C)c3n2)c1 | 21.6%
Cc1nc2cncnc2n(C2CC2)c1=O | 2.34%
COc1ccc2[nH]cc(CCNc3ncnc4ccc(-c5cccnc5)cc34)c2c1 | 18.7%
Cn1c(=O)c(-c2ccc(Cl)cc2)nc2cnc(N3CCOCC3)nc21 | 26.9%
COc1ccc(Oc2ncc3nc(-c4ccc(Cl)cc4)c(=O)n(C[C@H]4CCCO4)c3n2)cc1 | -18.6%
CN1CCN(c2ncc3nc(-c4cc(F)cc(F)c4)c(=O)n(Cc4cccs4)c3n2)CC1 | 168% [activator] (active)
CNc1nc(-c2ccccc2CN(C)C)nc2ccccc12 | -2.05%
COc1cccc(Nc2ncc3nc(C)c(=O)n(Cc4cccs4)c3n2)c1 | -29.6%
CN1CCN(c2cc(-c3ccoc3)ncn2)CC1 | -3.33%
CN(C)c1ncnc2ccc(-c3ccoc3)cc12 | 1.35%
CCNc1ncc2nc(-c3cn(C)c4ccccc34)c(=O)n(Cc3cccc(OC)c3)c2n1 | 5.19%
COc1ccc(-c2nc3cnc(Oc4cccc(Cl)c4)nc3n(C3CC3)c2=O)cc1 | -3.56%
COc1ncc2nc(-c3cccs3)c(=O)n(CCc3ccccc3)c2n1 | 11.4%

Test system: not listed separately
Assay: Stat Signaling Pathway (AID 446);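 further: ME-180 cervical cancer cells given 40 pM IL-6 alongside compound; SIE-controlled beta-lactamase reporter measured as 460/530 nm FRET emission ratio; on the % scale 0 is the no-effect control and ±100 the full control effect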
Conditions: ME-180 SIE beta-lactamase reporter, IL-6 stimulated, 5 h; at 7.69 µM (top of the series) unless noted
Outline: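 Screening format detects activators and inhibitors alike: ME-180 SIE-bla cells stimulated at 40 pM IL-6 for 5 hrs with compound, then dual-emission beta-lactamase read at 405 nm excitation.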

SMILES | activity, negative = inhibition
FC(F)(F)c1ccccc1-c1nccc(NCc2cccs2)n1 | -15.9%
CN1CCN(c2ncc3ncc(=O)n(C[C@H]4CCCO4)c3n2)CC1 | -20.2%
COCCn1c(=O)c(-c2cccc(C#N)c2)nc2cnc(Oc3ccccc3)nc21 | -11.3%
CS(=O)(=O)Nc1cccc(-c2ccc3ncnc(Nc4ccccc4)c3c2)c1 | -2.27%
FC(F)(F)c1ccccc1-c1nc(NCc2cccs2)c2ccccc2n1 | -11.7%
c1ccc(CNc2ncnc3ccc(-c4cccnc4)cc23)cc1 | -1.78%
COCCNc1ncnc2ccc(-c3cccc(OC)c3)cc12 | -27.4%
COc1ccc(-c2nc3cnc(Oc4ccccc4)nc3n(CCC#N)c2=O)cc1 | -20%
COc1cccc(Nc2ncc3nc(CCc4ccccc4)c(=O)n(C)c3n2)c1 | -7.18%
Cc1nc2cncnc2n(C2CC2)c1=O | -12.1%
COc1ccc2[nH]cc(CCNc3ncnc4ccc(-c5cccnc5)cc34)c2c1 | -10.2%
CN(C)c1ncc2nc(-c3ccccc3)c(=O)n(Cc3ccc(F)cc3)c2n1 | 178% [activator] (active)
COc1ccc(Oc2ncc3nc(-c4ccc(Cl)cc4)c(=O)n(C[C@H]4CCCO4)c3n2)cc1 | -13.9%
CNc1nc(-c2ccccc2CN(C)C)nc2ccccc12 | 17.3%
COCCNc1ncnc2ccc(-c3cccnc3)cc12 | 18%
COc1cccc(Cn2c(=O)c(-c3cc(F)cc(F)c3)nc3cnc(N(C)C)nc32)c1 | 91.4% [activator] (active)
COc1cccc(Nc2ncc3nc(C)c(=O)n(Cc4cccs4)c3n2)c1 | -12.1%
CN1CCN(c2cc(-c3ccoc3)ncn2)CC1 | 8.56%
CN(C)c1ncnc2ccc(-c3ccoc3)cc12 | -10.6%
COc1ccc(-c2nc3cnc(Oc4cccc(Cl)c4)nc3n(C3CC3)c2=O)cc1 | 15%

Target: Glucocorticoid receptor (Homo sapiens) (UniProt P04150)
Assay: GR-GFP Redistribution (AID 450;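 active means compounds whose dose series gives a full or clear partial fitted curve of increased nuclear translocation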; further: potency means the concentration at half of the fitted maximal effect)
Conditions: U2OS GR-GFP nuclear translocation, laser cytometry, 2 h

Glucocorticoid receptor (Homo sapiens), sequence (P04150 whole entry, looked up): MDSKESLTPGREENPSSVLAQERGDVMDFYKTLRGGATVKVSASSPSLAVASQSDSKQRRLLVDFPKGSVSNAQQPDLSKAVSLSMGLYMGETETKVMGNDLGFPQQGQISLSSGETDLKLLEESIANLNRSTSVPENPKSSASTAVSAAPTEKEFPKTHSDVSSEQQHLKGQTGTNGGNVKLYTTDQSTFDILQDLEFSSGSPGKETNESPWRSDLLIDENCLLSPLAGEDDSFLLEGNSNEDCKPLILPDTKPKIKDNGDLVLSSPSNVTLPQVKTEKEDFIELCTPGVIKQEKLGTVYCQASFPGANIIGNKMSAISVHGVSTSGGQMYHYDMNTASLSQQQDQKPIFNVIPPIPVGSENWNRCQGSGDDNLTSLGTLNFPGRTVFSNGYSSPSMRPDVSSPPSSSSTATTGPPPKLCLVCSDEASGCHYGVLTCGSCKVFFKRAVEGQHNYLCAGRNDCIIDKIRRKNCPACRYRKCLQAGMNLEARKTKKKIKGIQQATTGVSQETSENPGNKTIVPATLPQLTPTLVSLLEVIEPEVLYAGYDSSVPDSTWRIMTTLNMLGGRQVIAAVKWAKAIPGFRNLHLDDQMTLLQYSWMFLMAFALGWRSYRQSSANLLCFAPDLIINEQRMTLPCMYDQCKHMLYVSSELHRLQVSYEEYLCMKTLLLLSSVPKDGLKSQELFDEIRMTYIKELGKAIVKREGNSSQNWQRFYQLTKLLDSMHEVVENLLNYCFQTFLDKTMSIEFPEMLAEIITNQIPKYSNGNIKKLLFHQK

SMILES | Potency [µM]
FC(F)(F)c1ccccc1-c1nccc(NCc2cccs2)n1 | > 46
CN1CCN(c2ncc3ncc(=O)n(C[C@H]4CCCO4)c3n2)CC1 | > 9.22
CS(=O)(=O)Nc1cccc(-c2ccc3ncnc(Nc4ccccc4)c3c2)c1 | > 46
FC(F)(F)c1ccccc1-c1nc(NCc2cccs2)c2ccccc2n1 | > 46
c1ccc(CNc2ncnc3ccc(-c4cccnc4)cc23)cc1 | > 46
COc1ccc(-c2nc3cnc(N4CCN(C)CC4)nc3n(Cc3cccs3)c2=O)cc1 | > 9.22
COCCn1c(=O)cnc2cnc(Nc3cccc(OC)c3)nc21 | > 9.22
COCCn1c(=O)cnc2cnc(Nc3ccccc3)nc21 | > 9.22
CN1CCN(c2ncc3nc(-c4cc(F)cc(F)c4)c(=O)n(CCc4ccccc4)c3n2)CC1 | > 9.22
O=c1c(-c2ccc(Cl)cc2)nc2cnc(N3CCNCC3)nc2n1Cc1cccs1 | > 9.22
O=c1c(-c2ccc(F)cc2)nc2cnc(N3CCNCC3)nc2n1C1CC1 | > 9.22
COCCNc1ncnc2ccc(-c3cccc(OC)c3)cc12 | > 46
O=c1c(-c2ccc(Cl)cc2)nc2cnc(N3CCOCC3)nc2n1-c1ccccc1 | > 9.22
CN(C)c1ncc2nc(-c3ccc(F)cc3)c(=O)n(Cc3ccc(F)cc3)c2n1 | > 9.22
COc1ccc(-c2nc3cnc(Oc4ccccc4)nc3n(CCC#N)c2=O)cc1 | > 9.22
COc1cccc(Nc2ncc3nc(CCc4ccccc4)c(=O)n(C)c3n2)c1 | > 9.22
Cc1nc2cncnc2n(C2CC2)c1=O | > 9.22
COc1ccc2[nH]cc(CCNc3ncnc4ccc(-c5cccnc5)cc34)c2c1 | > 46

SMILES | Potency [µM]
Cn1c(=O)c(-c2ccc(Cl)cc2)nc2cnc(N3CCOCC3)nc21 | > 9.22
CN(C)c1ncc2nc(-c3ccccc3)c(=O)n(Cc3ccc(F)cc3)c2n1 | > 9.22
COc1ccc(Oc2ncc3nc(-c4ccc(Cl)cc4)c(=O)n(C[C@H]4CCCO4)c3n2)cc1 | > 9.22
COc1ncc2nc(-c3ccc(F)cc3)c(=O)n(C)c2n1 | > 9.22
CN1CCN(c2ncc3nc(-c4cc(F)cc(F)c4)c(=O)n(Cc4cccs4)c3n2)CC1 | > 9.22
CCNc1ncc2nc(-c3ccccc3)c(=O)n(Cc3cccs3)c2n1 | > 9.22
CN1CCN(c2ncc3nc(-c4ccc(Cl)cc4)c(=O)n(-c4ccccc4)c3n2)CC1 | > 9.22
CN1CCN(c2ncc3nc(-c4ccc(F)cc4)c(=O)n(Cc4cccs4)c3n2)CC1 | > 9.22
CNc1nc(-c2ccccc2CN(C)C)nc2ccccc12 | > 46
COCCNc1ncnc2ccc(-c3cccnc3)cc12 | > 46
COc1cccc(Cn2c(=O)c(-c3cccc(C#N)c3)nc3cnc(N4CCN(C)CC4)nc32)c1 | > 9.22
COc1cccc(Cn2c(=O)c(-c3cc(F)cc(F)c3)nc3cnc(N4CCN(C)CC4)nc32)c1 | > 9.22
COc1cccc(Nc2ncc3nc(C)c(=O)n(Cc4cccs4)c3n2)c1 | > 9.22
CN1CCN(c2cc(-c3ccoc3)ncn2)CC1 | > 46
CN(C)c1ncnc2ccc(-c3ccoc3)cc12 | > 46
CCNc1ncc2nc(-c3cn(C)c4ccccc34)c(=O)n(Cc3cccc(OC)c3)c2n1 | > 9.22
COc1ccc(-c2nc3cnc(Oc4cccc(Cl)c4)nc3n(C3CC3)c2=O)cc1 | > 9.22
COc1ncc2nc(-c3cccs3)c(=O)n(CCc3ccccc3)c2n1 | > 9.22
